What all share (assay): NCI-60 one-dose screen, 48 h (100 = growth as untreated, 0 = no growth, -100 = all killed)
Settings in all cases: 10 µM unless noted

The subject of assay [1] is SK-MEL-2 melanoma.
Assay [2] concerns EKVX NSCLC.
For assay [3], the system named is SN12C renal.
Assay [4] has as its system UO-31 renal.
For assay [5], the system named is TK-10 renal.
The subject of assay [6] is ACHN renal.
Assay [7] concerns CAKI-1 renal.
Assay [8] deals with A498 renal.
The subject of assay [9] is CCRF-CEM leukemia.
Assay [10] deals with MOLT-4 leukemia.

About 83,000 compounds went through this panel and 20% of them were active in at least one assay; those are over-represented in the sample as a whole.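 Negative percent growth values reflect cell death: -40 means 40% of the cells present at the start died, and -100 means all died.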 A number with no mark means an inactive call. Activity calls are given as the source filed them. How the source made its calls: active means growth percent below 10; inactive means the rest.

`COc1ccc2nc(Cl)c(/C=C/C(=O)c3ccc(NC(=O)CSc4nnc(-c5ccc(Cl)c(Cl)c5)n4-c4ccccc4)cc3)cc2c1`: the growth was 87.6% in assay [1]; 93.2% in [2]; 88.2% in [3]; 79.3% in assay [4]; 100% in [5]; 103% in assay [6]. In addition, the growth in assay [7] was 77.6%; in assay [8] it was 87%; in [9], 90.8%; in assay [10], 86.4%.
In the case of `Cc1ccc(/C=C/C(=O)c2ccc(NC(=O)CSc3nc4c([nH]3)c(=O)n(C)c(=O)n4C)cc2)c(C)c1`, the growth is 91.9% in assay [1]; 78.1% in [2]; 57.1% in [3]; 70.4% in assay [4]; 83.5% in assay [5]; 38.8% in assay [6]. The growth in assay [7] is 48.1%; in [8], 40.2%; in assay [9], 65.3%; in assay [10], 62.1%.
As for `CC1=C(C(=O)n2c3ccccc3c3ccccc32)C(c2cccc([N+](=O)[O-])c2)C(C(=O)n2c3ccccc3c3ccccc32)=C(C)N1`, the growth is 102% in assay [1]; 102% in assay [2]; 99.9% in assay [3]; 71.4% in assay [4]; 104% in assay [5]; 93.4% in [6]. For the same molecule, the growth in [7] is 77.5%; in [8], 93.1%; in [9], 88.7%; in [10], 83.1%.
As to `O=C(O)CCCn1c(SCc2c(Cl)cccc2Cl)nc2ccsc2c1=O`, the growth is 31.3% in assay [1]; 52.2% in assay [2]; 53.3% in assay [3]; 37.5% in assay [4]; 48% in assay [5]; 46.7% in assay [6]. Further, the growth in [7] is 30.6%; in [8] it was -1.92% (active); in [9], 19.6%; in assay [10] it was 21.7%.
Turning to `CN1CCN(Cc2ccc(NC(=O)c3cncc(C#Cc4cncc5[nH]ncc45)c3)cc2C(F)(F)F)CC1`, the growth in assay [1] is -52.4% (active); in assay [2], 26.3%; in assay [3], 8.48% (active); in assay [4] it was -25% (active); in assay [5], 12.5%; in assay [6] it was -0.725% (active). Besides, the growth is -52% (active) in assay [7], -49.5% (active) in [8], 7.31% (active) in [9] and 3.77% (active) in assay [10].
Consider `Cn1cc(-c2ccc3cc(-c4ccc(CC(=O)Nc5cc(C(C)(C)C)on5)cc4)cnc3c2)cn1`, for which the growth in assay [1] is 18.9%; in assay [2], 38.8%; in [3] it was 16.7%; in assay [4], 9.45% (active); in [5], 43.9%; in [6], -23% (active). In addition, the growth in assay [7] is 12.8%; in [8], -4.2% (active); in assay [9], 3.44% (active); in [10], 4.87% (active).
As for `C[C@@H]1O[C@@H](O[C@@H]2C[C@H](c3ccc4c(c3O)C(=O)C3=C(C4=O)[C@@]4(O)C(=O)C[C@](C)(O)C[C@@]4(O)C=C3)O[C@H](C)[C@H]2O)C[C@H](O)[C@@H]1O`, the growth was 103% in assay [1]; 102% in assay [2]; 94.2% in assay [3]; 78.9% in assay [4]; 101% in assay [5]; 102% in [6]. Further, the growth in [7] is 88.1%; in [8], 95%; in assay [9] it was 93.8%; in [10], 91.5%.
On to `O=C1NC(=O)c2c1c1c3ccccc3[nH]c1c1oc3cc(Br)ccc3c21`, for which the growth in [1] was 96.9%; in assay [2], 69.9%; in assay [3], 78.7%; in assay [4] it was 36.9%; in assay [5] it was 126%; in assay [6], 55.2%. In addition, the growth in assay [7] is 38.7%; in [8], 26.5%; in [9], 50.9%; in [10], 40.4%.
`Fc1ccc2c(c1)c(-c1nc(-c3c[nH]c4ncccc34)cs1)cn2CCCN1CCOCC1`: the growth in assay [1] is 60.5%; in [2], 55.9%; in assay [3], 73.9%; in [4] it was 31.5%; in assay [5], 66.9%; in [6] it was 42.2%. Moreover, the growth is 56.2% in [7], 51% in assay [8], 21.8% in assay [9] and 24.8% in assay [10].
With `CC(C)C[C@@H](C(=O)N[C@H](C(=O)OC1CCCC1)c1ccccc1)[C@H](O)C(=O)NO`, the growth in [1] was 33.2%; in [2], 67.5%; in assay [3], 86.5%; in [4], 50.8%; in assay [5], 70.4%; in [6], 85.9%. Besides, the growth in assay [7] was 76.2%; in assay [8], 40.7%; in [9] it was 67.8%; in assay [10], 63.4%.
Regarding `COc1cccc(C(=O)OCC(O)C(=O)NC23CC4CC(CC(C4)C2)C3)c1` (stereo not given), the growth in [1] was 101%; in [2] it was 97.4%; in [3], 95.5%; in [4], 87.1%; in [5] it was 96.4%; in assay [6], 97.2%. For the same molecule, the growth was 99.8% in [7], 96.9% in assay [8], 86.3% in [9] and 95.4% in [10].
Regarding `Nc1c(C(=O)Nc2ccncc2)sc2nc3c(cc12)CCCCC3`, the growth was 93.7% in assay [1]; 74.2% in [2]; 78.9% in assay [3]; 66.6% in assay [4]; 85.9% in assay [5]; 88.6% in assay [6]. For the same molecule, the growth in assay [7] is 81.6%; in assay [8], 74.5%; in assay [9], 54.4%; in [10], 40.3%.
For `CC1(C)CC2=C3C=C[C@@H]4[C@@]5(C)CC[C@H](O)C(C)(C)[C@@H]5CC[C@@]4(C)[C@]3(C)CC[C@@]2(C(=O)O)CC1=O`, the growth in [1] was 37.1%; in [2], 61.4%; in assay [3], 54.4%; in assay [4] it was 16.5%; in assay [5], 33.5%; in assay [6], 13%. Further, the growth in assay [7] was 28.2%; in assay [8], 57%; in assay [9], 25.2%; in assay [10], 44.2%.
Consider `FC(F)(F)c1[nH]ncc1-c1nc2c(N3CCCCC3)cc3[nH]ncc3c2c2c1CCCC2`, for which the growth in [1] is -34% (active); in assay [2] it was 13.2%; in [3], 2.49% (active); in [4], -19.6% (active); in assay [5] it was 1.88% (active); in assay [6] it was 4.67% (active). Also, the growth in assay [7] is 5.43% (active); in assay [8] it was -71.6% (active); in [9], 4.61% (active); in assay [10], -0.165% (active).
On to `O=C(CCCCCCN1CC(=O)N2[C@@H](C3CCCCC3)c3[nH]c4ccccc4c3C[C@H]2C1=O)NO`, for which the growth in assay [1] was 69.2%; in [2] it was 77.7%; in [3], -97.1% (active); in assay [4], 84.8%; in assay [5], 48.5%; in [6] it was 88.7%. Moreover, the growth in assay [7] was 70.8%; in assay [8], 82.1%; in assay [9] it was 26.5%; in [10], 10.3%.
As to `CSCCC(NC(=O)c1ccccc1)C(=O)N/N=C1\S/C(=C/c2ccc(Cl)cc2)C(=O)N1C` (stereo not given), the growth in [1] was 97.4%; in [2], 92.7%; in assay [3], 97.3%; in assay [4], 90.6%; in [5], 105%; in assay [6] it was 76.5%. In addition, the growth is 117% in [7], 103% in assay [8], 4.24% (active) in assay [9] and 66.8% in [10].
As for `COc1ccc(NC(=O)c2sc3nc(C)c(C(O)c4ccccc4)cc3c2N)cc1` (stereo not given), the growth in [1] is 46.5%; in [2], 40.4%; in assay [3], 36.1%; in assay [4], 43.4%; in [5], 52.6%; in assay [6], 45.2%. Also, the growth is 42.4% in assay [7], -1.83% (active) in assay [8], 7.85% (active) in assay [9] and 12.5% in assay [10].
Regarding `C=CC(C)(O)CC/C=C(\CO)C(=O)OC1C(C)OC(O[C@](C)(C=C)CC/C=C(\CO)C(=O)O[C@H]2C[C@@]3(C(=O)OC4OC(CO)C(O)C(O)C4OC4OC(C)C(OC5OC(CO)C(O)C5O)C(OC5OC(CO)C(O)C(O)C5O)C4O)C(CC2(C)C)C2=CCC4[C@@]5(C)CC[C@H](OC6OC(COC7OC(C)C(O)C(O)C7OC7OCC(O)C(O)C7O)C(O)C(O)C6NC(C)=O)C(C)(C)C5CC[C@@]4(C)[C@]2(C)C[C@H]3O)C(O)C1O` (stereo not given in full), the growth in assay [1] was -73.8% (active); in [2], -6.51% (active); in [3], -30.1% (active); in assay [4], -57.7% (active); in [5], -83% (active); in assay [6], -87.7% (active). Also, the growth in assay [7] is -70% (active); in [8] it was -81% (active); in assay [9] it was -17.1% (active); in assay [10] it was -21.5% (active).
As for `Cc1cc2oc(=O)cc(CP(=O)(O)O)c2cc1O`, the growth in [1] was 102%; in assay [2], 97.1%; in [3], 93.5%; in [4] it was 70.4%; in assay [5] it was 107%; in assay [6] it was 101%. Moreover, the growth in [7] was 90.9%; in assay [8] it was 80.8%; in assay [9], 103%; in assay [10], 104%.
Consider `CCN(CC)S(=O)(=O)c1ccc(S(=O)(=O)N2CCC[C@@H](C(=O)N3CCN(C(=O)OC(C)(C)C)CC3)C2)cc1`, for which the growth in assay [1] was 101%; in assay [2] it was 54.9%; in [3], 87.4%; in assay [4], 73.6%; in [5], 78.6%; in [6] it was 71.4%. Besides, the growth in assay [7] is 52.1%; in [8], 27.8%; in assay [9], 66.9%; in assay [10], 60.8%.
As for `CCN1C(=O)N(CC)C2C1NN=C1SCC(=O)N12` (stereo not given), the growth in [1] is 106%; in assay [2], 86.8%; in assay [3], 78.9%; in assay [4], 58.8%; in [5], 104%; in [6], 84.2%. Further, the growth is 89.2% in assay [7], 112% in [8], 40% in assay [9] and 57.2% in [10].
As for `O=C(N/N=C/c1ccc(Cl)cc1Cl)c1ccc2nc(-c3ccc(Cl)cc3)[nH]c2c1`, the growth was 38.9% in assay [1]; 8.23% (active) in assay [2]; -36.9% (active) in assay [3]; 21.6% in assay [4]; -4.33% (active) in [5]; -20.2% (active) in assay [6]. Moreover, the growth in assay [7] is 61.2%; in [8], 56.2%; in assay [9], 15.5%; in assay [10], 4.45% (active).
For the molecule `O=C1/C=C/[C@@H](O)[C@@H]2C[C@@H](O)C[C@H]2/C=C/CCC[C@H](CCOCc2ccccc2)O1`, the growth in assay [1] was -24.1% (active); in assay [2] it was 1.3% (active); in [3], 10.6%; in [4], 12.2%; in assay [5], -17.6% (active); in assay [6], 5.36% (active). Moreover, the growth is -28.2% (active) in [7], -28.5% (active) in assay [8], 27.5% in [9] and 7.56% (active) in assay [10].
On to `Cc1cc2nc3c4ccccc4n(CCN(C)C)c3nc2cc1C`, for which the growth in assay [1] is 11%; in [2], 18.1%; in [3] it was 16.9%; in assay [4], -12% (active); in assay [5] it was 26.7%; in [6], -26.5% (active). In addition, the growth was -3.55% (active) in assay [7], -15.2% (active) in assay [8], 10.3% in assay [9] and 4.73% (active) in assay [10].
For `O=C1/C(=C/c2cccc([N+](=O)[O-])c2)COc2ccc(O)cc21`, the growth in assay [1] is 91.3%; in [2], 95.8%; in [3] it was 13.1%; in assay [4] it was 22.4%; in assay [5], 87%; in [6] it was 6.88% (active). Besides, the growth in assay [7] was 52.8%; in assay [8], 102%; in assay [9], 0.606% (active); in assay [10] it was 18.2%.

The values above are taken from PubChem BioAssay (NCI).
